# Measurements as given in PubChem BioAssay (NCATS).
# Activity calls are given as the source filed them. Calls come from the whole dose curve.
# Target: Guanidinoacetate N-methyltransferase (Homo sapiens) (UniProt Q14353)
# Assay: Confirmatory Screen for Target Class Profiling of Small Molecule Inhibitors of Methyltransferases (AID 1745852); for activity change, negative = inhibition: % is set by controls: 0 for no effect and ±100 for the full control effect
# Settings: MTase-Glo luminescence, SAH detection, recombinant enzyme; activity change, negative = inhibition: at 57.3 µM (top of the series) unless noted
# Potency is the fitted concentration of half-maximal effect.
Compound,"activity change, negative = inhibition",Potency
COc1cc(/C=C/C(=O)O[C@H]2[C@@H]3C=CO[C@@H](O[C@@H]4O[C@H](CO)[C@@H](O)[C@H](O)[C@H]4O)[C@@H]3[C@@]3(CO)O[C@@H]23)ccc1O,0% [at 29.8 µM],
O=C(NCC(=O)N1CCCC1)Nc1ccc2ccccc2c1,-10.4%,
CC(=O)c1c(C)cccc1O[C@@H]1O[C@H](CO)[C@@H](O)[C@H](O)[C@H]1O,-2.96%,
O=C(O)CC(CCc1ccccc1)OC1OC(CO)C(O)C(O)C1O (centres undefined),-3.69%,
CC1CCCCCCCc2cc(O)cc(O)c2C(=O)O1 (centres undefined),,30.4 µM (active)
OC[C@H]1O[C@@H](OCCc2ccccc2)[C@H](O[C@@H]2OC[C@@H](O)[C@H](O)[C@H]2O)[C@@H](O)[C@@H]1O,0% [at 29.8 µM],
C=C1C(=O)O[C@@H]2CC(C)=C([C@@H](C)CCCOC(C)=O)[C@@H](O)[C@H]12,1.58%,
O=C(/C=C/c1ccc(O)cc1)OC[C@@]1(O)C=C[C@@H]2C(C(=O)O)=CO[C@@H](O[C@@H]3O[C@H](CO)[C@@H](O)[C@H](O)[C@H]3O)[C@@H]21,0.0203% [at 29.8 µM],
CC(C)(O)C1CC=C(C(=O)OC[C@H]2O[C@@H](Oc3cc(C(=O)O)cc(O)c3O)[C@H](O)[C@@H](O)[C@@H]2O)CC1 (some centres undefined),-6.92% [at 29.8 µM],
C=C1CC/C=C(/CO)C(=O)C[C@@H]2[C@@H]1C[C@@]2(C)COC(C)=O,0%,
COc1ccccc1CN[C@H]1CCCN[C@H]1c1ccccc1,7.32%,
CC(=O)NC(Cc1c[nH]c2ccccc(=O)c12)C(=O)O (centres undefined),0%,
COC(=O)[C@H](Cc1cccc(C(=N)N)c1)[C@@H](C)NC(=O)c1ccc(-c2cc[n+]([O-])cc2)cc1,0%,
COc1c2cc(c(O[C@@H]3O[C@H](CO)[C@@H](O)[C@H](O)[C@H]3O)c1OC)CCCCC(O)CCc1ccc(O)c-2c1 (some centres undefined),-7.96% [at 29.8 µM],
C/C(=C\CC/C(C)=C/CC[C@]1(C)CCc2cc(O)cc(C)c2O1)CC/C=C(\C)C(=O)O,0% [at 29.8 µM],
CSC(=O)OCC1=C[C@@H]2OC(=O)C3=CO[C@@H](O[C@@H]4O[C@H](CO)[C@@H](O)[C@H](O)[C@H]4O)[C@H]1[C@@H]32,-9.29% [at 29.8 µM],
C[C@@H]1O[C@@H](OC[C@H]2O[C@@H](OCc3ccccc3)[C@H](O)[C@@H](O)[C@@H]2O)[C@H](O)[C@H](O)[C@H]1O,-3.1% [at 29.8 µM],
CC(=O)OC/C(=C/C(=O)O)CC[C@@H]1C(C)=CC(=O)[C@@H]2C(C)(C)CCC[C@@]12C,0%,
COc1cc(C2Oc3c(OC)cc(CCCO)cc3C2CO)ccc1O (centres undefined),-2.79%,
O=C(O)CC1(O)C(=O)Nc2ccccc21 (centres undefined),0% [at 85.7 µM],
COc1c(O)cc2c(c1O)C(=O)O[C@H](C)[C@H]2O,0.552%,
O=C(O)CCc1ccc(NCc2cccc3c2CCCN3CCOc2ccccc2)cc1F,-0.799%,
CC1CC(=O)C2=C(O1)OC1(C)CCC3C(C)(C)C4OC4C(=O)C3(C)C1C2 (centres undefined),0%,
CC(C)(O)C1CC=C(C(=O)OC[C@H]2O[C@@H](OC(=O)C3=CCC(C(C)(C)O)CC3)[C@H](O)[C@@H](O)[C@@H]2O)CC1 (some centres undefined),-9.84% [at 29.8 µM],
CC1(C)CC[C@]2(C(=O)O[C@@H]3O[C@H](CO)[C@@H](O)[C@H](O)[C@H]3O)CC[C@]3(C)C(=CCC4[C@@]5(C)C[C@@H](O)[C@H](O)[C@@](C)(CO)C5[C@H](O)C[C@]43C)C2[C@@H]1O (some centres undefined),0% [at 19.1 µM],
COc1cc(C2Oc3c(OC)cc(/C=C/C(=O)OC4CC(O)(C(=O)O)CC(O)C4O)cc3C2CO)ccc1O (centres undefined),-2.32% [at 29.8 µM],
COc1ccc(CC(NC(C)=O)C(=O)O)cc1 (centres undefined),0%,

# Target: Nicotinamide N-methyltransferase (Homo sapiens) (UniProt P40261)
# Sequence (P40261 whole entry, looked up): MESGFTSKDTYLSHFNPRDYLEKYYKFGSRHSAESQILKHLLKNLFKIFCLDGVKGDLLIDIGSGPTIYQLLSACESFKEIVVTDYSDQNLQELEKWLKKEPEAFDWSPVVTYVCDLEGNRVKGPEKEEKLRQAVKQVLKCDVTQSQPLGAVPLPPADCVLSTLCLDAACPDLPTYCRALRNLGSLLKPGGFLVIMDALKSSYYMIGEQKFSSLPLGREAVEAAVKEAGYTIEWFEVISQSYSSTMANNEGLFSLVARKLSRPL
# Assay: as above
# Settings: MTase-Glo luminescence, SAH detection, recombinant enzyme; measured here: NNMT max response; stronger effect = lower value
row,Compound,activity
1,COc1cc(/C=C/C(=O)O[C@H]2[C@@H]3C=CO[C@@H](O[C@@H]4O[C@H](CO)[C@@H](O)[C@H](O)[C@H]4O)[C@@H]3[C@@]3(CO)O[C@@H]23)ccc1O,1.36%
2,O=C(NCC(=O)N1CCCC1)Nc1ccc2ccccc2c1,-23%
3,CC(=O)c1c(C)cccc1O[C@@H]1O[C@H](CO)[C@@H](O)[C@H](O)[C@H]1O,-4.15%
4,O=C(O)CC(CCc1ccccc1)OC1OC(CO)C(O)C(O)C1O (centres undefined),-1.93%
5,CC1CCCCCCCc2cc(O)cc(O)c2C(=O)O1 (centres undefined),-60.9%
6,OC[C@H]1O[C@@H](OCCc2ccccc2)[C@H](O[C@@H]2OC[C@@H](O)[C@H](O)[C@H]2O)[C@@H](O)[C@@H]1O,3.88%
7,C=C1C(=O)O[C@@H]2CC(C)=C([C@@H](C)CCCOC(C)=O)[C@@H](O)[C@H]12,-0.922%
8,O=C(/C=C/c1ccc(O)cc1)OC[C@@]1(O)C=C[C@@H]2C(C(=O)O)=CO[C@@H](O[C@@H]3O[C@H](CO)[C@@H](O)[C@H](O)[C@H]3O)[C@@H]21,-1.35%
9,CC(C)(O)C1CC=C(C(=O)OC[C@H]2O[C@@H](Oc3cc(C(=O)O)cc(O)c3O)[C@H](O)[C@@H](O)[C@@H]2O)CC1 (some centres undefined),-6.11%
10,C=C1CC/C=C(/CO)C(=O)C[C@@H]2[C@@H]1C[C@@]2(C)COC(C)=O,0.048%
11,COc1ccccc1CN[C@H]1CCCN[C@H]1c1ccccc1,-6.63%
12,CC(=O)NC(Cc1c[nH]c2ccccc(=O)c12)C(=O)O (centres undefined),3.04%
13,COC(=O)[C@H](Cc1cccc(C(=N)N)c1)[C@@H](C)NC(=O)c1ccc(-c2cc[n+]([O-])cc2)cc1,1.87%
14,COc1c2cc(c(O[C@@H]3O[C@H](CO)[C@@H](O)[C@H](O)[C@H]3O)c1OC)CCCCC(O)CCc1ccc(O)c-2c1 (some centres undefined),-5.32%
15,C/C(=C\CC/C(C)=C/CC[C@]1(C)CCc2cc(O)cc(C)c2O1)CC/C=C(\C)C(=O)O,-14.3%
16,CSC(=O)OCC1=C[C@@H]2OC(=O)C3=CO[C@@H](O[C@@H]4O[C@H](CO)[C@@H](O)[C@H](O)[C@H]4O)[C@H]1[C@@H]32,-7.9%
17,C[C@@H]1O[C@@H](OC[C@H]2O[C@@H](OCc3ccccc3)[C@H](O)[C@@H](O)[C@@H]2O)[C@H](O)[C@H](O)[C@H]1O,-3.31%
18,CC(=O)OC/C(=C/C(=O)O)CC[C@@H]1C(C)=CC(=O)[C@@H]2C(C)(C)CCC[C@@]12C,-1.14%
19,COc1cc(C2Oc3c(OC)cc(CCCO)cc3C2CO)ccc1O (centres undefined),-9.4%
20,O=C(O)CC1(O)C(=O)Nc2ccccc21 (centres undefined),4.18%
21,COc1c(O)cc2c(c1O)C(=O)O[C@H](C)[C@H]2O,0.175%
22,O=C(O)CCc1ccc(NCc2cccc3c2CCCN3CCOc2ccccc2)cc1F,-32.3%
23,CC1CC(=O)C2=C(O1)OC1(C)CCC3C(C)(C)C4OC4C(=O)C3(C)C1C2 (centres undefined),-84.6%
24,CC(C)(O)C1CC=C(C(=O)OC[C@H]2O[C@@H](OC(=O)C3=CCC(C(C)(C)O)CC3)[C@H](O)[C@@H](O)[C@@H]2O)CC1 (some centres undefined),-5.04%
25,CC1(C)CC[C@]2(C(=O)O[C@@H]3O[C@H](CO)[C@@H](O)[C@H](O)[C@H]3O)CC[C@]3(C)C(=CCC4[C@@]5(C)C[C@@H](O)[C@H](O)[C@@](C)(CO)C5[C@H](O)C[C@]43C)C2[C@@H]1O (some centres undefined),4%
26,COc1cc(C2Oc3c(OC)cc(/C=C/C(=O)OC4CC(O)(C(=O)O)CC(O)C4O)cc3C2CO)ccc1O (centres undefined),-1.14%
27,COc1ccc(CC(NC(C)=O)C(=O)O)cc1 (centres undefined),1.04%
